Results filed as inconclusive are left out. Where a call stands in place of a potency, no number is given. The source made the active and inactive calls. The call rests on the fitted dose curve; in most records, active means well fitted curve in the direction sought with a large enough effect; inconclusive means small, poorly fitted or top-dose-only effect, or another doubt; inactive means no such curve, though single readings can be large; an effect the other way counts as inactive or inconclusive.
Legend:
[1] = qHTS of pediatric cancer cell lines to identify multiple opportunities for drug repurposing: Confirmatory screen for SJ-GBM2 cells (AID 1347116); details: SJ-GBM2 glioblastoma cells, viability; series mostly up to 45.9 µM; further: nearly all actives have a fitted effect of over 60% in size; further: potency means the concentration at half of the fitted maximal effect
Summary of the method: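 Viability measured as metabolically active cells via CellTiter-Glo luminescence following 48 hours of compound exposure, 11-point dilutions in confirmatory testing. 500-1,000 cells/well plated 5 hours before dosing; controls were DMSO and 2.3 µM bortezomib.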

[2] = qHTS of pediatric cancer cell lines to identify multiple opportunities for drug repurposing: Confirmatory screen for BT-37 cells (AID 1347117); details: BT-37 pediatric cancer cells, viability; series mostly up to 45.9 µM; further: nearly all actives have a fitted effect of over 55% in size; further: potency means the concentration at half of the fitted maximal effect
Summary of the method: (§1)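 Cells (500-1,000/well) in growth media were settled 5 h at 37 degrees C, then given compounds for 48 h. Viability was read as CellTiter-Glo luminescence. Primary runs used MIPE at 11 points (0.78 nM-46 µM) and NPC at 8 points (0.59 nM-46 µM); follow-ups used 11 points.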

[3] = qHTS of pediatric cancer cell lines to identify multiple opportunities for drug repurposing: Confirmatory screen for TC32 cells (AID 1347118); details: TC32 Ewing sarcoma cells viability qHTS; series mostly up to 45.9 µM;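 further: cells exposed to compound for 48 h before the read; nearly all actives have a fitted effect of over 65% in size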; further: potency means the concentration at half of the fitted maximal effect
Summary of the method: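 qHTS, TC32, 48 h drug treatment, CellTiter-Glo luminescence as a proxy for metabolically active cells; primary top concentration 46 µM (MIPE 11-pt, NPC 8-pt); confirmatory 11-pt.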

[4] = qHTS of pediatric cancer cell lines to identify multiple opportunities for drug repurposing: Confirmatory screen for MG 63 (6-TG R) cells (AID 1347119); details: MG-63 (6-TG resistant) osteosarcoma viability; series mostly up to 45.9 µM; further: nearly all actives have a fitted effect of over 55% in size; further: potency means the concentration at half of the fitted maximal effect
Summary of the method: as §1

[5] = qHTS of pediatric cancer cell lines to identify multiple opportunities for drug repurposing: Confirmatory screen for control Hh wild type fibroblast cells (AID 1347121); details: viability qHTS; series mostly up to 45.9 µM; further: nearly all actives have a fitted effect of over 70% in size; further: potency means the concentration at half of the fitted maximal effect
Summary of the method: as §1

[6] = qHTS of pediatric cancer cell lines to identify multiple opportunities for drug repurposing: Confirmatory screen for U-2 OS cells (AID 1347122); details: U-2 OS osteosarcoma cell viability; series mostly up to 45.9 µM; further: nearly all actives have a fitted effect of over 65% in size; further: potency means the concentration at half of the fitted maximal effect
Summary of the method: as §1

[7] = qHTS of pediatric cancer cell lines to identify multiple opportunities for drug repurposing: Confirmatory screen for Rh41 cells (AID 1347123); details: Rh41 rhabdomyosarcoma cells, viability/cytotoxicity qHTS; series mostly up to 45.9 µM;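 further: 48 h compound exposure; nearly all actives have a fitted effect of over 60% in size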; further: potency means the concentration at half of the fitted maximal effect
Summary of the method: as §1

[8] = qHTS of pediatric cancer cell lines to identify multiple opportunities for drug repurposing: Confirmatory screen for RD cells (AID 1347124); details: RD rhabdomyosarcoma cell viability; series mostly up to 45.9 µM;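 further: cells exposed to compound for 48 h before viability readout; nearly all actives have a fitted effect of over 65% in size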; further: potency means the concentration at half of the fitted maximal effect
Summary of the method: as §1

[9] = qHTS of pediatric cancer cell lines to identify multiple opportunities for drug repurposing: Confirmatory screen for Rh18 cells (AID 1347125); details: Rh18 rhabdomyosarcoma cells, viability; series mostly up to 45.9 µM; further: nearly all actives have a fitted effect of over 55% in size; further: potency means the concentration at half of the fitted maximal effect
Summary of the method: as §1

[10] = qHTS of pediatric cancer cell lines to identify multiple opportunities for drug repurposing: Confirmatory screen for Rh30 cells (AID 1347126); details: Rh30 rhabdomyosarcoma cell viability; series mostly up to 45.9 µM; further: nearly all actives have a fitted effect of over 55% in size; further: potency means the concentration at half of the fitted maximal effect
Summary of the method: as §1

[11] = qHTS of pediatric cancer cell lines to identify multiple opportunities for drug repurposing: Confirmatory screen for OHS-50 cells (AID 1347128); details: OHS-50 osteosarcoma cells viability; series mostly up to 45.9 µM; further: potency means the concentration at half of the fitted maximal effect
Summary of the method: as §1

[12] = qHTS of pediatric cancer cell lines to identify multiple opportunities for drug repurposing: Confirmatory screen for SK-N-SH cells (AID 1347129); details: SK-N-SH neuroblastoma cell viability; series mostly up to 46.1 µM;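 further: cells exposed to compound for 48 h before viability read; nearly all actives have a fitted effect of over 60% in size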; further: potency means the concentration at half of the fitted maximal effect
Summary of the method: as §1

[13] = system: Zika virus NS2B-NS3 protease; experiment: Primary screen GU AMC qHTS for Zika virus inhibitors (AID 1347154); details: Zika NS2B-NS3 unlinked protease, AMC fluorogenic substrate; series mostly up to 54.1 µM; further: nearly all actives have a fitted effect of over 70% in size
Summary of the method: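 Unlinked Zika NS2B hydrophilic domain/NS3 protease domain noncovalent complex (25 nM final) in 10 mM Tris-HCl pH 8.0, 0.01% Tween 20, with AMC peptide substrate. Fluorescence (ex 340, em 450 nm) change over 15 min, room temperature; percent inhibition fitted to 4-parameter Hill equation.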

[14] = system: Zika virus NS2B-NS3 protease (unlinked complex); experiment: Primary screen GU Rhodamine qHTS for Zika virus inhibitors: Unlinked NS2B-NS3 protease assay (AID 1347159); details: Recombinant ZIKV NS2B-NS3 protease, Rhodamine110 substrate fluorescence; series mostly up to 107 µM; further: nearly all actives have a fitted effect of over 60% in size
Summary of the method: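 Enzyme 25 nM in Tris-HCl pH 8.0 + 0.01% Tween 20; compounds up to 114 microM, 15 min RT dark; + Rhod110 substrate 1.5 microM; read t0 and 15 min; delta fluorescence → % inhibition → 4-parameter Hill fit.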

Compound	Potency [1]	Potency [2]	Potency [3]	Potency [4]	Potency [5]	Potency [6]	Potency [7]	Potency [8]	Potency [9]	Potency [10]	Potency [11]	Potency [12]	Potency [13]	outcome [14]
C[C@]12C=CC(=O)C=C1CC[C@@H]1[C@@H]2[C@@H](O)C[C@@]2(C)[C@H]1CC[C@]2(O)C(=O)CO	inactive	inactive	26100 nM (active)	inactive	inactive	inactive	inactive	inactive	inactive	inactive	inactive	inactive	inactive	–
NC(CO)(CO)CO	inactive	inactive	11700 nM (active)	inactive	inactive	inactive	inactive	inactive	inactive	–	inactive	inactive	inactive	–
C[C@@H]1C[C@H]2[C@@H]3CCC4=CC(=O)C=C[C@]4(C)[C@@]3(F)[C@@H](O)C[C@]2(C)[C@H]1C(=O)CO	inactive	inactive	inactive	–	inactive	inactive	–	inactive	inactive	inactive	inactive	inactive	inactive	–
COCc1c(C(C)C)nc(C(C)C)c(/C=C/[C@@H](O)C[C@@H](O)CC(=O)O)c1-c1ccc(F)cc1	2610 nM (active)	1650 nM (active)	928 nM (active)	36.9 nM (active)	inactive	261 nM (active)	2330 nM (active)	928 nM (active)	522 nM (active)	414 nM (active)	465 nM (active)	418 nM (active)	inactive	–
CCCCCCC[N+](CC)(CC)CCCCc1ccc(Cl)cc1	–	5220 nM (active)	–	13100 nM (active)	9270 nM (active)	inactive	–	inactive	13100 nM (active)	10400 nM (active)	23300 nM (active)	20900 nM (active)	inactive	–
C[C@H]1C[C@H]2[C@@H]3CCC4=CC(=O)C=C[C@]4(C)[C@@]3(Cl)[C@@H](O)C[C@]2(C)[C@@]1(O)C(=O)CO	inactive	inactive	inactive	inactive	inactive	inactive	–	inactive	inactive	inactive	inactive	inactive	–	–
C[C@]12CCC(=O)C=C1CC[C@H]1[C@@H]3CC[C@](O)(C(=O)CO)[C@@]3(C)C[C@H](O)[C@@]12F	inactive	inactive	–	inactive	inactive	inactive	inactive	inactive	inactive	–	inactive	inactive	inactive	–
COc1cccc2c1C(=O)c1c(O)c3c(c(O)c1C2=O)C[C@@](O)(C(=O)CO)C[C@@H]3O[C@H]1C[C@H](N)[C@H](O)[C@H](C)O1	2610 nM (active)	657 nM (active)	465 nM (active)	5850 nM (active)	–	–	1470 nM (active)	5220 nM (active)	5220 nM (active)	–	14700 nM (active)	1320 nM (active)	inactive	–
CC(=O)OCC(=O)[C@@]1(OC(C)=O)[C@@H](C)C[C@H]2[C@@H]3C[C@H](F)C4=CC(=O)C=C[C@]4(C)[C@@]3(F)[C@@H](O)C[C@@]21C	inactive	–	–	–	inactive	inactive	–	inactive	inactive	inactive	inactive	inactive	–	–
CC1(C)O[C@@H]2C[C@H]3[C@@H]4CCC5=CC(=O)CC[C@]5(C)[C@@]4(F)[C@@H](O)C[C@]3(C)[C@]2(C(=O)CCl)O1	inactive	inactive	inactive	–	inactive	inactive	–	inactive	inactive	inactive	inactive	–	inactive	–
CCCC(=O)O[C@]1(C(=O)CO)CC[C@H]2[C@@H]3CCC4=CC(=O)CC[C@]4(C)[C@H]3[C@@H](O)C[C@@]21C	inactive	inactive	inactive	–	inactive	inactive	–	inactive	inactive	inactive	inactive	–	–	–
CCC(C(=O)OCCN(CC)CC)c1ccccc1 (configuration not stated)	inactive	inactive	10400 nM (active)	inactive	inactive	inactive	inactive	inactive	inactive	inactive	–	inactive	inactive	–
CC(C)(C(=O)c1cccnc1)c1cccnc1	–	–	3290 nM (active)	inactive	inactive	inactive	inactive	inactive	inactive	inactive	inactive	inactive	–	–
CC(=O)OCC(=O)[C@@]1(O)CC[C@H]2[C@@H]3CCC4=CC(=O)C=C[C@]4(C)[C@H]3[C@@H](O)C[C@@]21C	inactive	–	inactive	inactive	inactive	inactive	inactive	inactive	inactive	inactive	inactive	inactive	–	inactive
